Records with an inconclusive call do not appear. Where a structure was tested more than once in an assay, its records may differ in their call. The source made the active and inactive calls. The call rests on the fitted dose curve; in most records, active means well fitted curve in the direction sought with a large enough effect; inconclusive means small, poorly fitted or top-dose-only effect, or another doubt; inactive means no such curve, though single readings can be large; an effect the other way counts as inactive or inconclusive.
Assays:
[1] = Quantitative high throughput screen for delayed death inhibitors of the malarial parasite plastid, 96 hour incubation (AID 488745); further: nearly all actives have a fitted effect of over 70% in size; further: potency means the concentration at half of the fitted maximal effect
In short: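 Two-generation (96 h) exposure of luciferase-reporter P. falciparum in erythrocytes, 2% hematocrit, 0.1% parasitemia final, 37 C, 5% CO2, RPMI 1640 with 0.5% Albumax. Growth inhibition scored by reduced luminescence.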

[2] = Quantitative high throughput screen for delayed death inhibitors of the malarial parasite plastid, 48 hour incubation (AID 488752); further: nearly all actives have a fitted effect of over 65% in size; further: potency means the concentration at half of the fitted maximal effect
In short: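 Cultures: infected erythrocytes at final 2% hematocrit and 0.1% parasitemia in Albumax-supplemented RPMI. Parasites express integrated firefly luciferase. Incubation with compound lasts 48 h before luminescent detection of remaining reporter activity.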

[3] = molecular target: Thioredoxin reductase 1, cytoplasmic (Rattus norvegicus) (UniProt O89049); experiment: qHTS Assay for Substrates of Mammalian Selenoprotein Thioredoxin Reductase 1 (TrxR1) (AID 488772);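 further: series mostly up to about 57 µM; a drop in NADPH fluorescence below the no-compound background marks a TrxR1 substrate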
In short: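 In this dual-purpose format, potential substrates are identified from the first fluorescence read after selenite addition, not from the 8-minute delta. Rat enzyme is preincubated with NADPH and then with compound at ~22 deg C.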

[4] = molecular target: Thioredoxin reductase 1, cytoplasmic (Rattus norvegicus) (UniProt O89049); experiment: qHTS Assay for Inhibitors of Mammalian Selenoprotein Thioredoxin Reductase 1 (TrxR1) (AID 488773);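 further: drop in NADPH fluorescence over an 8 min run after selenite addition; series mostly up to about 57 µM; nearly all actives have a fitted effect of over 40% in size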
In short: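 Inhibition is scored from the loss of NADPH fluorescence between first and last reads of an 8-min kinetic run. Selenite (400 uM) was the substrate, added after 15 min compound preincubation at room temperature.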

[5] = molecular target: Flap endonuclease 1 (Homo sapiens) (UniProt P39748); experiment: qHTS Validation Assay for the Inhibitors of Human Flap endonuclease 1 (FEN1) (AID 488816)
In short: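 qHTS format: compounds and 10 nM FEN1 incubated 15 min at room temperature before adding 50 nM substrate. Cleavage followed by reads at 0 and 15 min; normalized data fitted to a four-parameter Hill curve.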

[6] = molecular target: M-phase phosphoprotein 8 (Homo sapiens) (UniProt Q99549); experiment: qHTS Validation Assay for Inhibitors for MPP8 Chromodomain Interactions with Methylated Histone Tails (AID 488949); further: nearly all actives have a fitted effect of over 55% in size; further: potency means the concentration at half of the fitted maximal effect
In short: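 AlphaScreen proximity signal from streptavidin donor and Ni-chelate acceptor beads (10 ug/mL each) reported binding of MPP8 to trimethyl-K9 H3(1-18) peptide, both at 50 nM. The complex formed 30 min before a 30 min compound exposure at room temperature, in PBS pH 7.4.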

[7] = molecular target: Methanococcus maripaludis chaperonin (MmCpn) (UniProt Q6LX38); experiment: High-Throughput Screening for Modulators of Cytosolic Chaperonin Activity: MmCpn Primary Screen (AID 488978);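 further: 50 nM MmCpn enzyme hydrolysing 30 µM ATP at 37 °C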
In short: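 ATPase activity of 50 nM MmCpn was assayed with 30 uM ATP, 10 minutes at 37C, after a 5 min compound preincubation at room temperature. ADP production was read as HTRF emission at 590 and 665 nm.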

[8] = molecular target: Transient receptor potential cation channel subfamily V member 1 (Homo sapiens) (UniProt Q8NER1); experiment: HTS Assay for Compounds that Act as Enhancers of the Vanilloid Receptor 1 (AID 488979)
In short: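 Calcium influx kinetics via Fluo-8 (480/520 nm) in TRPV1-expressing cells, 2000/well cultured overnight at 35.5C. Compound-alone read 3 min (agonist phase), followed by EC20 capsaicin challenge for 2 min (enhancer phase).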

[9] = molecular target: Thyrotropin receptor (Homo sapiens) (UniProt P16473); experiment: qHTS Assay for Antagonists of the Thyroid Stimulating Hormone Receptor (AID 488980); further: series mostly up to about 58 µM
In short: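 Inhibition of cAMP raised by EC80 TSH (4 nM final) was read by HTRF, with lysate cAMP competing against cAMP-d2 for cryptate antibody after 30 min at room temperature. The cells were transfected HEK293 held in phosphodiesterase inhibitor RO 20-1724 at 70 uM.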

[10] = molecular target: Chromobox protein homolog 1 (Homo sapiens) (UniProt P83916); experiment: qHTS Validation Assay for Inhibitors of HP1-beta Chromodomain Interactions with Methylated Histone Tails (AID 488953); further: nearly all actives have a fitted effect of over 50% in size; further: potency means the concentration at half of the fitted maximal effect
In short: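 Compounds pinned into a preassembled complex of HP1-beta and trimethyl-K9 histone H3(1-18) biotin peptide (50 nM each; PBS pH 7.4, 0.01% Tween-20). After 30 min, bead-based AlphaScreen detection followed.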

Measured: Potency

Thyrotropin receptor (Homo sapiens), sequence (P16473 whole entry, looked up): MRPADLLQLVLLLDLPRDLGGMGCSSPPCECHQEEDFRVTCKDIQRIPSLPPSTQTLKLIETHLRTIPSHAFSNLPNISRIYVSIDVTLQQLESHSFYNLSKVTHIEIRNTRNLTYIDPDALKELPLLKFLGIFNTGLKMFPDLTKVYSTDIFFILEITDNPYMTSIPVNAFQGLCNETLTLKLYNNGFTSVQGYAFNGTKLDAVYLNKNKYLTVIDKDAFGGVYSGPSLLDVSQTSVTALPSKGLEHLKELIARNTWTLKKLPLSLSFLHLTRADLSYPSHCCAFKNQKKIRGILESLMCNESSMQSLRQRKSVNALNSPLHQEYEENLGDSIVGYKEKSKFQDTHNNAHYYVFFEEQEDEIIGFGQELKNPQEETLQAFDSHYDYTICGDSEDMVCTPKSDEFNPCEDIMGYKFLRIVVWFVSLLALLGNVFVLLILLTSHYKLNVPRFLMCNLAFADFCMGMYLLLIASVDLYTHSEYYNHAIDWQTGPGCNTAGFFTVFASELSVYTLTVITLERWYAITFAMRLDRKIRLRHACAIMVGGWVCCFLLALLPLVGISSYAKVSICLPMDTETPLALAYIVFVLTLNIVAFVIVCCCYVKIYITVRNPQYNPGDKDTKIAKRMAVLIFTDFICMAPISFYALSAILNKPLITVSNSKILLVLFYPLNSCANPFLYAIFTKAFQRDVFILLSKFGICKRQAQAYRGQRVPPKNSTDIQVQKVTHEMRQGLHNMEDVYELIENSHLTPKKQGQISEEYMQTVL
Thioredoxin reductase 1, cytoplasmic (Rattus norvegicus), sequence (O89049 whole entry, looked up): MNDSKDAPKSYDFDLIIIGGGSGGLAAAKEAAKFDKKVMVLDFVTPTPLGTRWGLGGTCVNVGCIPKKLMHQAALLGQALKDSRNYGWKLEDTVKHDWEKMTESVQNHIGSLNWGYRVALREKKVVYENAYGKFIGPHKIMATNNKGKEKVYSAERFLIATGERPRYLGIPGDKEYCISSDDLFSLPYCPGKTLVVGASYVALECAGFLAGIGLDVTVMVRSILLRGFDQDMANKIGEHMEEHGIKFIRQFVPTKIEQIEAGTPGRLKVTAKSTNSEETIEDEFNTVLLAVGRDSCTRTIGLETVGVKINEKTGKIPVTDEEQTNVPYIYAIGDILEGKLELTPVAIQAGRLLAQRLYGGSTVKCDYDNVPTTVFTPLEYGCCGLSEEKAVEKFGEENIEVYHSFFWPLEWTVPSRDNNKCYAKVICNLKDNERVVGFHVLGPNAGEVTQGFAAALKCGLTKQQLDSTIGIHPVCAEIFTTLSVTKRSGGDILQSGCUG
Chromobox protein homolog 1 (Homo sapiens), sequence (P83916 whole entry, looked up): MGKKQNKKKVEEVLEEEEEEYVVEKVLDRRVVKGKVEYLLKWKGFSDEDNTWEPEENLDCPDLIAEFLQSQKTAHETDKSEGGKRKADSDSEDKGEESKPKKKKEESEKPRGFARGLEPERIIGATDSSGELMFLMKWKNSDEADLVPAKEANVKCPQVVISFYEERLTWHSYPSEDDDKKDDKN
M-phase phosphoprotein 8 (Homo sapiens), sequence (Q99549 whole entry, looked up): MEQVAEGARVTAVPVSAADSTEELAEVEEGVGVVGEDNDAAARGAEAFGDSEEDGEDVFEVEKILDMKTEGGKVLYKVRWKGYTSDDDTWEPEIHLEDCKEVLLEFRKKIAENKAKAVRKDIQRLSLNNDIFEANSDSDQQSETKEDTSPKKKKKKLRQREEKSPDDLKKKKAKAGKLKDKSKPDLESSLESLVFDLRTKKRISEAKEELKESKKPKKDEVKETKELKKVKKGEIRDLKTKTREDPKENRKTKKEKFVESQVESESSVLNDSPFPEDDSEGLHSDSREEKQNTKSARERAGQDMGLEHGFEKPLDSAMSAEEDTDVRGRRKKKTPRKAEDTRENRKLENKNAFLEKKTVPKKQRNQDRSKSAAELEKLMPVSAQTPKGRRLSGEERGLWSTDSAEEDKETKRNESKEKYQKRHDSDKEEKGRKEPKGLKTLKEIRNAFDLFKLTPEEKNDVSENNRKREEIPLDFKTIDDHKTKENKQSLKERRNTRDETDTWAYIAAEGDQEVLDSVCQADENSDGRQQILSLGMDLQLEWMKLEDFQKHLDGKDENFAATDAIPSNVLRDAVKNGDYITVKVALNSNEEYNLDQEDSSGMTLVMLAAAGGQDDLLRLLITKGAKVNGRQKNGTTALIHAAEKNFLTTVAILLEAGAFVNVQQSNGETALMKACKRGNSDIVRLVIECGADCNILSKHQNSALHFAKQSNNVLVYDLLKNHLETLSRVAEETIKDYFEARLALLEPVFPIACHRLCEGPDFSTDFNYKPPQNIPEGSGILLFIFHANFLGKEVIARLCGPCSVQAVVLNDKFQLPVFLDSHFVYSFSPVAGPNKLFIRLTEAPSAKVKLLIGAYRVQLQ
Flap endonuclease 1 (Homo sapiens), sequence (P39748 whole entry, looked up): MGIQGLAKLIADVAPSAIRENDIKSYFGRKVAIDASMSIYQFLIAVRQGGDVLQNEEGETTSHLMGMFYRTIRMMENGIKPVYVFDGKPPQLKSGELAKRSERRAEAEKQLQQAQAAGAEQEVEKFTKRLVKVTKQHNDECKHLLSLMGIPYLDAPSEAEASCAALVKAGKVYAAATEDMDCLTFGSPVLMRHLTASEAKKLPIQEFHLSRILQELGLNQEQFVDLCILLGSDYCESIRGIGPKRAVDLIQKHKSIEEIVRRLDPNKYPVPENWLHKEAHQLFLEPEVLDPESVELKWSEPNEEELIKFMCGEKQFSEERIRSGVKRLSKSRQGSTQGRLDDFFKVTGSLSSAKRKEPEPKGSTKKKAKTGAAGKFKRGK
Methanococcus maripaludis chaperonin (MmCpn), sequence (Q6LX38 1-543): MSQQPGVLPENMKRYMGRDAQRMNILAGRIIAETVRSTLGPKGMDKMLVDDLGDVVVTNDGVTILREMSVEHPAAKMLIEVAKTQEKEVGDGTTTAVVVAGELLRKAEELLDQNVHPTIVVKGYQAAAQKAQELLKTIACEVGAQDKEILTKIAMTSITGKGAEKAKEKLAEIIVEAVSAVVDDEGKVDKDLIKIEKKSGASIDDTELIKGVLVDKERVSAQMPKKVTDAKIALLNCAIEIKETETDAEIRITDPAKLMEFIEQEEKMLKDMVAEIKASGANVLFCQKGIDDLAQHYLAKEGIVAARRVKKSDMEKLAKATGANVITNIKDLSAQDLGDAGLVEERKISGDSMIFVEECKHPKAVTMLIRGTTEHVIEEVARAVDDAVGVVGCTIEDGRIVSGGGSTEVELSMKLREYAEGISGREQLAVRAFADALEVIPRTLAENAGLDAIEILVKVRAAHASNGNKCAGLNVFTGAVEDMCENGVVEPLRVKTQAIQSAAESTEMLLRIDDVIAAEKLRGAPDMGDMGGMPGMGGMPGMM
Transient receptor potential cation channel subfamily V member 1 (Homo sapiens), sequence (Q8NER1 whole entry, looked up): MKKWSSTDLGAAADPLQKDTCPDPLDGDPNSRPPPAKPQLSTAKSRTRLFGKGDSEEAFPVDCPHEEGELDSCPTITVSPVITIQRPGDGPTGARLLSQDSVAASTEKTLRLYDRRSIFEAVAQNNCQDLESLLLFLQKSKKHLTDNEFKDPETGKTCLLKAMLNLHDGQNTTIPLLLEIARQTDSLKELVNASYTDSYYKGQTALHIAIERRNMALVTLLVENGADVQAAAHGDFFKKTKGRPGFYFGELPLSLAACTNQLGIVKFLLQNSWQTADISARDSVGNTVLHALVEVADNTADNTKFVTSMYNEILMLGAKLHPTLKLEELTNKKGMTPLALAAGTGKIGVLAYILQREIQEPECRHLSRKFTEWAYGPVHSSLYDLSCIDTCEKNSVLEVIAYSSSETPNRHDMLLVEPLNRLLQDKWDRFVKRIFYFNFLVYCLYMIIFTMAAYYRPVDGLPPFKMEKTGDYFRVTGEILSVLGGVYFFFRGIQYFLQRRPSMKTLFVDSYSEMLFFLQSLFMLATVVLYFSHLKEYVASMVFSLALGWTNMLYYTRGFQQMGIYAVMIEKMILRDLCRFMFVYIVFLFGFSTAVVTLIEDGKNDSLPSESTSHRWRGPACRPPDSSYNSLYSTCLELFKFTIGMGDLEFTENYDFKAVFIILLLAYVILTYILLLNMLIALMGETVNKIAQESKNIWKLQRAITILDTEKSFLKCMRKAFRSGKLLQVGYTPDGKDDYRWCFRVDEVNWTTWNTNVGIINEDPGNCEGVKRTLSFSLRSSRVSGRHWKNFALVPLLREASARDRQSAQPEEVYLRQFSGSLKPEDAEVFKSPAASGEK

Oc1ccc(O)cc1
active: [1] 10.4 µM | [2] 8.28 µM
inactive: [3] | [4] | [5] | [6] | [7] | [8] | [9]

COC(=O)[C@H]1[C@H]2C[C@H]3c4[nH]c5ccccc5c4CCN3C[C@H]2CC[C@@H]1O
inactive: [2] | [3] | [4] | [6] | [10] | [7] | [8] | [9]

COc1cc2c(cc1O)CC[C@@H]1[C@@H]2CC[C@]2(C)[C@@H](O)CC[C@@H]12
inactive: [3] | [4] | [5] | [6] | [7]

CC(CCc1ccccc1)NCC(O)c1ccc(O)c(C(N)=O)c1 (centres undefined)
active: [2] 13.1 µM
inactive: [3] | [4] | [5] | [6] | [10] | [7] | [8]

CC(C)NC[C@@H](O)COc1cccc2ccccc12
inactive: [6]

CN=C(NC#N)Nc1ccc(C2=NNC(=O)CC2C)cc1 (centres undefined)
inactive: [1] | [2] | [6] | [8] | [9]

CC(=O)O[C@H]1C[C@@H]2CC[C@@H]3[C@H](CC[C@@]4(C)[C@H]3C[C@H]([N+]3(C)CCCCC3)[C@@H]4OC(C)=O)[C@@]2(C)C[C@@H]1[N+]1(C)CCCCC1
inactive: [3] | [4] | [5] | [6] | [10] | [7]

N[C@H](CO)C(=O)O
inactive: [1] | [2] | [3] | [4] | [5] | [6] | [10] | [7] | [8] | [9]

O=C(O)c1cc2cc(Cc3cccnc3)ccc2o1
inactive: [1] | [2] | [3] | [4] | [5] | [6] | [10] | [7] | [8] | [9]

COc1cc(-c2ccc(=O)[nH]n2)ccc1OC(F)F
inactive: [1] | [2] | [6] | [8] | [9]

CC(C)COC(=O)OCN1C(=O)CN(CCN2CC(=O)N(COC(=O)OCC(C)C)C(=O)C2)CC1=O
inactive: [1] | [2] | [3] | [4] | [5] | [10] | [7] | [8] | [9]

C[C@]12CC[C@@H]3c4ccc(O)cc4CC[C@H]3[C@@H]1CC[C@@H]2O
inactive: [1] | [2] | [3] | [4] | [5] | [6] | [10] | [7] | [8] | [9]

CNCCC(Oc1ccccc1C)c1ccccc1 (centres undefined)
inactive: [1] | [2] | [3] | [6] | [7] | [9]

CCCn1c(=O)[nH]c(=O)c2[nH]cnc21
inactive: [1] | [2] | [3] | [4] | [5] | [6] | [10] | [7] | [8] | [9]

CCC(NC(C)C)C(O)c1ccc(O)c(O)c1 (centres undefined)
inactive: [2] | [3] | [5] | [6] | [10] | [7] | [8] | [9]

COc1cc(NS(C)(=O)=O)ccc1Nc1c2ccccc2nc2ccccc12
active: [1] 1.17 µM | [2] 1.85 µM | [10] 79.4 µM
inactive: [3] | [4] | [5] | [7] | [8] | [9]
39.8 µM (active) and inactive: [6]

CCCC1O[C@@H]2C[C@H]3[C@@H]4CCC5=CC(=O)C=C[C@]5(C)[C@H]4[C@@H](O)C[C@]3(C)[C@]2(C(=O)CO)O1 (some centres undefined)
inactive: [3] | [4] | [5] | [6] | [10] | [7]

C[C@@H]1C(=O)NC2=Nc3cccc(Cl)c3CN21
inactive: [1] | [2] | [3] | [4] | [5] | [6] | [10] | [7] | [8] | [9]

O=C1CCC(c2ccc(-n3ccnc3)cc2)=NN1
inactive: [1] | [2] | [3] | [4] | [5] | [6] | [7] | [8] | [9]

Nc1cc(Cl)c(NC2=NCCN2)c(Cl)c1
inactive: [1] | [2] | [3] | [4] | [5] | [6] | [10] | [7] | [8] | [9]

CN1C2CCC1CC(OC(=O)c1c[nH]c3ccccc13)C2 (centres undefined)
inactive: [3] | [4] | [5] | [6] | [10] | [7] | [8] | [9]

CC[C@H](C)C(=O)O[C@H]1CCC=C2C=C[C@H](C)[C@H](CC[C@@H]3C[C@@H](O)CC(=O)O3)[C@H]21
inactive: [3] | [4] | [5] | [6] | [10] | [7]

CC1(C)CCC(NC(=O)[C@@H](N)CCC(=O)O)CC1
inactive: [1] | [2] | [3] | [4] | [5] | [6] | [10] | [7] | [8] | [9]

CNCCC=C1c2ccccc2CCc2ccccc21
inactive: [3] | [4] | [6] | [10] | [7] | [9]

CC(C)C[C@H]1C(=O)N2CCC[C@H]2[C@]2(O)O[C@](NC(=O)[C@@H]3C=C4c5cccc6[nH]c(Br)c(c56)C[C@H]4N(C)C3)(C(C)C)C(=O)N12
inactive: [3] | [4] | [5] | [6] | [7]

N[C@@H](Cc1cnc[nH]1)C(=O)O
inactive: [1] | [2] | [3] | [4] | [5] | [6] | [10] | [7] | [8] | [9]

C1CCc2nnnn2CC1
inactive: [1] | [2] | [3] | [4] | [5] | [6] | [10] | [7] | [8] | [9]

C[N+]1(CCCCC[N+]2(C)CCCC2)CCCC1
inactive: [2] | [3] | [4] | [5] | [6] | [10] | [7] | [8] | [9]
